Only a selection was taken, and hits are over-represented in it overall.
Shiga toxin inh: A qHTS for Small Molecule Inhibitors of Shiga Toxin. Vero cells, Shiga toxin protein synthesis inhibition reporter. inhibition, % at 38.7 µM. actives 9.2% (n = 290,000). AID 2315, 2010; in the data active means inhibition mostly above about 28%, no sharp cut-off; inactive means mostly below about 43%; further: 0% is about no effect
LmPK inhibitor: qHTS Assay for Inhibitors of Leishmania Mexicana Pyruvate Kinase (LmPK). Q27686. purified LmPK, Kinase-Glo ATP luminescence, 1 h. Potency, µM (titrated, usually from 57.5 µM), inactives show at the highest dose activity change, negative = inhibition, actives largely listed as inhibitors. actives 0.37% (n = 290,000). AID 1721, 2009; further: potency means the concentration at half of the fitted maximal effect; on the % scale 0 is the no-effect control and ±100 the full control effect
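ATP generated from ADP (0.1 mM) and PEP (0.5 mM) by 0.1 nM LmPK over 1 h at room temperature (pH 7.2 imidazole buffer) was detected by coupled luciferase luminescence. Values were normalized to uninhibited and no-enzyme wells.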
Cycloheximide cs: Cycloheximide Counterscreen for Small Molecule Inhibitors of Shiga Toxin | actives 12% (n = 300,000) | cell reporter, cycloheximide protein synthesis inhibition counterscreen | AID 2314, 2010 | max response, %; in the data active means max response mostly above about 13%, no sharp cut-off; inactive means mostly below about 14%; further: read at 38.3 µM for the half of the compounds with a filed dose; 0% is about no effect
Tb PYK inh: qHTS of Trypanosoma Brucei Inhibitors; pyruvate kinase (Trypanosoma brucei), Q57TT1; TbPYK enzyme, Kinase-Glo Plus ATP luminescence, 45 min; Potency, µM (highest dose often 76.8 µM), for the others: top-dose activity, negative = inhibition, hits mostly inhibitors; actives 0.12% (n = 410,000); further: potency means the concentration at half of the fitted maximal effect; on the % scale 0 is the no-effect control and ±100 the full control effect; nearly all actives have a fitted effect of over 50% in size
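In this concentration-response screen, enzyme-free wells defined baseline while DMSO plates tracked drift. Each reaction combined TbPYK, substrate, compound and 130 uM ADP for 45 min at room temperature. Kinase-Glo Plus luminescence gave the signal.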
FBPA Giardia inh: qHTS Assay for Inhibitors of Fructose-1,6-bisphosphate Aldolase from Giardia Lamblia | AID 2451, 2010 | A8B2U2 | purified Giardia FBPA | Potency, µM (doses to about 59.6 µM), for the others: top-dose activity, negative = inhibition, hits mostly inhibitors | actives 0.71% (n = 290,000); further: potency means the concentration at half of the fitted maximal effect; on the % scale 0 is the no-effect control and ±100 the full control effect; nearly all actives have a fitted effect of over 55% in size
Target sequence (A8B2U2 whole entry, looked up): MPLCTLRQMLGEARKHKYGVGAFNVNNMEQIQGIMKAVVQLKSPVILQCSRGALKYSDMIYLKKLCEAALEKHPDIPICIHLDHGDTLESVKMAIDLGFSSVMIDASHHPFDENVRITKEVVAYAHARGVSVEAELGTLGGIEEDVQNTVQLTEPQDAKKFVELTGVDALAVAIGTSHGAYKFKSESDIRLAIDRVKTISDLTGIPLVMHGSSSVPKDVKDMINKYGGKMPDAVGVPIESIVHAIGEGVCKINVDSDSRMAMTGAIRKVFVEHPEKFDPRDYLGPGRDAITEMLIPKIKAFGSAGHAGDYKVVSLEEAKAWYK
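40 nM FBPA preincubated 10 min at RT with compound (up to 57.5 uM final), then substrate plus GAPDH/TPI/NAD/arsenate coupling and diaphorase/resazurin added. Fluorescence read after 20 min at RT, 525/598 nm.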
Sm TGR inh: qHTS Assay for the Inhibitors of Schistosoma Mansoni Peroxiredoxins; Potency, µM (titrated, usually from 114 µM), for inactives: top-dose activity change, negative = inhibition, actives largely listed as inhibitors; AID 485364, 2010; actives 3% (n = 360,000); Schistosoma mansoni thioredoxin glutathione reductase (TGR), Q962Y6; purified TGR, DTNB reduction, TNB absorbance 405 nm; further: potency means the concentration at half of the fitted maximal effect; on the % scale 0 is the no-effect control and ±100 the full control effect; nearly all actives have a fitted effect of over 60% in size
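TGR 20 nM + NADPH 100 uM (dispensed conc.), cpd preinc 15 min RT; start with NADPH (500 uM addition) then DTNB (15 mM addition). Kinetic TNB absorbance, 405 nm filter. Four-parameter Hill fit across titration.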
* marks the source's active call; other numbers are inactive results; u = inconclusive; x = no result shown; [ ] = remark or other dose. Unless noted, the call rests on the fitted dose curve; in most records, active means well fitted curve in the direction sought with a large enough effect; inconclusive means small, poorly fitted or top-dose-only effect, or another doubt; inactive means no such curve, though single readings can be large; an effect the other way counts as inactive or inconclusive.

SMILES	Shiga toxin inh	LmPK inhibitor	Cycloheximide cs	Tb PYK inh	FBPA Giardia inh	Sm TGR inh
COc1ccc(NS(=O)(=O)c2ccc(NC(=S)NCC3CCCO3)cc2)cc1 (configuration not stated)	-3	-5%	-2	-12%	x	u
O=C(O)C[C@H]1c2cc(C(F)(F)F)ccc2S(=O)(=O)N1Cc1ccccc1	x	x	x	0%	x	x
CCn1nc(-c2ccccc2)c(-c2ccccc2)c(C(=O)Nc2ccc(S(N)(=O)=O)cc2)c1=O	x	x	x	-1%	x	7%
N#CCCN(C(=O)CCl)c1cccc(Cl)c1	-21	-5%	-1	5%	2%	7.1µM*
Cc1ccc(-c2nn(-c3ccccc3)cc2C(=O)NCCCN2CCOCC2)cc1	36	-7%	16*	4%	x	-5%
O=C(Cc1ccccc1)Nc1ccc(Cl)cn1	42	1%	23*	1%	4%	1%
N#Cc1cccc(NC(=O)N2CC[C@@]3(CCCN(C(=O)c4cc(C(F)(F)F)cc(C(F)(F)F)c4)C3)C2)c1	x	x	x	-1%	-10%	x
CC(=O)Nc1cnc(-c2ccccc2O)cn1	x	x	x	3%	x	x
C=CCNC(=O)c1cc2c(=O)c3ccccc3oc2nc1C	25	0%	12	2%	1%	x
COc1ccc(CCNC(=O)c2cc3c(=O)n4cccc(C)c4nc3n2C)cc1	x	x	x	7%	x	5%
COc1c(Cl)cc(C(=O)Nc2cccc(-c3nc4ccccc4[nH]3)c2)cc1Cl	x	x	x	-2%	x	3%
CN1CCN(c2ccc(C(=O)c3ccccc3)cc2[N+](=O)[O-])CC1	32*	-1%	40*	-3%	9%	-13%
O=C(N[C@@H]1CN2CCC1CC2)c1cc(Cl)cc2[nH]cnc12	-1	x	5	x	-1%	x
O=c1[nH]c(N/N=C/c2cc3c(cc2[N+](=O)[O-])OCO3)nc2ccccc12	-2	0%	2	-4%	-9%	1%
Cc1nn(-c2ccc(C(=O)O)cc2)c(C)c1Cl	58*	4%	25*	-7%	6%	1%
Cc1ccc(NC(=O)NCCCCc2ccccc2)cc1	29*	-6%	17	0%	1%	-1%
CN(CC(=O)Nc1ccc(Cl)cc1)C(=O)C1CCCC1	x	x	x	-2%	x	-7%
Oc1ccc(/C=N/Nc2ccc(C(F)(F)F)cn2)cc1	124*	1%	37*	-18%	0%	10%
O=c1cc(-c2ccccc2O)oc2c(O)c(O)ccc12	x	x	x	x	6.3µM*	x
CN(C)c1ccc(NC(=S)NCC2CCCO2)cc1 (configuration not stated)	39*	1%	42*	-1%	-3%	-13%
Cc1ccc(NC(=O)Cn2c(=O)n(CC(=O)NCCc3ccccc3)c(=O)c3ccccc32)cc1	x	x	x	-3%	x	u
CCc1ccc(NC(=O)N(Cc2c[nH]c3ccccc23)C2CCCCC2)cc1	x	x	x	2%	x	5%
CCCc1ccc(C(=O)O/N=C(\N)c2ccccn2)cc1	-25	16µM*	-2	u	13%	0%
c1ccc2c(c1)NC1(CCCCC1)n1c-2nc2ccccc21	71	3%	26*	-1%	0%	10%[11.4 µM]
COC(=O)c1ccc(COc2ccc(CNCc3ccc(Cl)cc3)cc2)cc1	43*	0%	34*	-4%	5%	48%
SMILES	Shiga toxin inh	LmPK inhibitor	Cycloheximide cs	Tb PYK inh	FBPA Giardia inh	Sm TGR inh
CCCCOc1ccc(C(=O)N2CCC(C)CC2)cc1	15	-2%	10	5%	3%	1%
CN1C(=O)C(CC(=O)Nc2ccc(Cl)cc2)N(Cc2ccco2)C1=S (configuration not stated)	-2	1%	-3	-8%	-5%	10µM*
COc1ccc(COC(=O)N/N=C/c2cccs2)cc1	49*	2%	25*	12%	3%	-2%
Cc1ccc2cc(CN(C)C(=O)c3cccc(Cl)c3)c(=O)[nH]c2c1	x	x	x	2%	x	-2%
Cc1cc(Cl)c2oc(C(=O)NC3CCC(O)CC3)c(C)c2c1 (configuration not stated)	x	6%	21*	5%	-2%	-22%
O=C1CCN(C(=O)/C=C/c2ccccc2)c2ccccc21	41*	-2%	28*	1%	7%	1%
NC(=O)COC(=O)c1ccc(Oc2ccccc2)cc1	34	1%	28*	0%	-6%	2%
O=C(CCc1nnc(CCc2ccccc2)o1)N1CCCC1c1nccs1 (configuration not stated)	25	0%	16*	3%	4%	5%
COc1ccc2c(c1)C(=O)CC(c1ccc(OC)c(OC)c1)O2 (configuration not stated)	x	5%	-4	5%	5%	12%
CCc1ccc(NC(=O)C2CCN(S(=O)(=O)c3c(C)noc3/C=C/c3cccs3)CC2)cc1	x	x	x	-2%	x	6%
C/C(=N\NC(=O)c1ccccc1NC(=O)c1ccc(Cl)cc1)c1ccncc1	-15	u	-16	u	-10%	-4%
Cc1cc(/C=C2\C(=O)NC(=O)N(c3ccc(F)cc3)C2=O)c(C)n1-c1cccc(C(=O)O)c1	-19	7%	-2	-18%	-11%	u
Cc1c(C(=O)N(C)c2cccc(C(F)(F)F)c2)sc2nc3n(c(=O)c12)CCCCC3	x	x	x	-4%	x	10µM*
CCCn1c(=O)c2ccccc2n2c(=S)[nH]nc12	-1	-6%	-3	-42%	u	-21%
CCOC(=O)c1nc2ccccc2s1	61*	-20%	27*	6%	-10%	5%
Nc1c(C(=O)Nc2ccc(Cl)cc2)oc2ccccc12	175*	0%	55*	-3%	-8%	5%
Cn1c(-c2ccccc2)c(Sc2ccccc2)c2cc(-c3ccc4cc[nH]c4c3)ccc21	x	x	x	-2%	x	x
O=C(Nc1ccc(Br)cn1)c1cccc(C(=O)Nc2ccc(Br)cn2)c1	12	1%	2	0%	12%	1%
COC(=O)c1nc2n(n1)C(c1cc(OC)ccc1OC)C(C(=O)Nc1ccc(C)cc1C)=C(C)N2 (configuration not stated)	x	x	x	2%	x	u
C#CCCCC(=S)Nc1ccccc1	x	x	x	x	5%	x
CC(=O)NC(Cc1c[nH]c2ccccc12)C(=O)OCC(=O)Nc1ccc2c(c1)OCO2 (configuration not stated)	3	6%	9	9%	0%	10µM*
Nc1ccc(-n2cc(-c3ccccc3)[nH]c2=S)cc1	61*	u	33*	2.5µM*	22%	12%
O=C(N/N=C/c1ccc(Cl)cc1Cl)c1ccncc1	45*	1%	24*	-1%	3%	-21%

Compound activity: PubChem, National Center for Advancing Translational Sciences (NCATS)
